# Compound activity: PubChem, National Center for Advancing Translational Sciences (NCATS)
# A selection: hits, their analogues and other compounds. The true share with any hit is near 0.47%.
# N370S GC mod: N370S glucocerebrosidase modulation, Gaucher chaperone candidate; N370S GC spleen homogenate, 4MU-glucoside fluorescence; 0.092% of 330,000 active; P04062; Potency, µM (highest dose often 59.4 µM), most hits filed as inhibitors; AID 2101
# Mito fusion act: blocks mitochondrial division or promotes mitochondrial fusion. S. cerevisiae fusion-defective mutant growth rescue, CellTiterGlo 48 h. Potency, µM (series often up to 46.1 µM), usual class: activators. 0.23% of 320,000 active. AID 485298; note: nearly all actives have a fitted effect of over 45% in size
#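 Temperature-sensitive fusion-defective S. cerevisiae (e.g. fzo1-1, mgm1-5) were grown with compound in YPEG medium (3% ethanol, 3% glycerol) for 48 hours at 37C. Growth rescue was measured as viability by CellTiterGlo luminescence after 10 minutes at ambient.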
# AT treatment: candidate therapy for ataxia-telangiectasia | F2112 A-T fibroblasts, KAP-1 phosphorylation AlphaLISA; neocarzinostatin DNA damage 30 min before lysis | Potency, µM (doses to about 57.5 µM), most hits filed as activators | 0.19% of 320,000 active | AID 485349; note: nearly all actives have a fitted effect of over 45% in size
#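 hTERT-immortalized A-T patient fibroblasts (F2112), 500 cells/well in OPTI-MEM, 1% FBS, got compounds for 60 min, then NCS for 30 min at 37C. Lysates were then assayed for phospho-KAP-1 by AlphaLISA (anti-pKAP1 donor, anti-KAP1 acceptor beads), 6 hr at 25C.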
# Eya2 inh: blocks the phosphatase activity of human Eya2. 0.006% of 330,000 active. recombinant Eya2, OMFP fluorescence dephosphorylation (OMFP is methylfluorescein phosphate). Potency, µM (doses to about 76.9 µM), most hits filed as inhibitors. O00167
# Target sequence (O00167 whole entry, looked up): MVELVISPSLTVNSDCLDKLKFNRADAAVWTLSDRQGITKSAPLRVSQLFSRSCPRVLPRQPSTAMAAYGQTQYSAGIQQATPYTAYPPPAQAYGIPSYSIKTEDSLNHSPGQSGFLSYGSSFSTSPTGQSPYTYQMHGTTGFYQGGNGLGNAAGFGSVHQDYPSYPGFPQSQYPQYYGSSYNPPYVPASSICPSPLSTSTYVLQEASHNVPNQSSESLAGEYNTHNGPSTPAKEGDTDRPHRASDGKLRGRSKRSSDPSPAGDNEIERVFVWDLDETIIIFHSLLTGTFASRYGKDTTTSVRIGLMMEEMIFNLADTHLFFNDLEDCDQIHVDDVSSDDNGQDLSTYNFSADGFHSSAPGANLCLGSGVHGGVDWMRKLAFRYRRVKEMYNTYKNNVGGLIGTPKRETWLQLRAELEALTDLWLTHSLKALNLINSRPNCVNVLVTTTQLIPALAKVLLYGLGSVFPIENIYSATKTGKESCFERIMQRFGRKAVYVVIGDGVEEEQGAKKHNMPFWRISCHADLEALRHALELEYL
#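 Eya2 protein (added as 0.2 uM solution) was preincubated with compound for 10 min at ambient temperature in 50 mM HEPES pH 7.5, 50 mM NaCl, 5 uM MgCl2, 0.05% BSA, 1 mM DTT. OMFP (added at 50 uM) then reacted 10 min; fluorescence read at 485/525 nm.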
# A number is an active result; . = inactive; ? = inconclusive; / = no result shown; ! = a repeat was not active; [ ] = dose if it differs, or a comment. Calls come from the whole dose curve; as a rule, active = well fitted curve in the direction sought with a large enough effect; inconclusive = small, poorly fitted or top-dose-only effect, or another doubt; inactive = no such curve, though single readings can be large; an effect the other way counts as inactive or inconclusive.
SMILES,N370S GC mod,Mito fusion act,AT treatment,Eya2 inh
CCc1cc(=O)oc2cc3occ(-c4ccc(OC)c(F)c4)c3cc12,.,16µM,.,.
Cc1ccc(NC(=O)C(C)Sc2nnc(C)n2CC2CCCO2)cc1 (stereo unspecified),.,.,.,.
O=C(Oc1ccc2c(=O)c(Oc3ccc4ccccc4c3)coc2c1)c1cccnc1,.,16µM,.,.
CNC(=O)c1ccccc1S(=O)c1ccccc1C#N (stereo unspecified),.,.,.,.
O=C(NNc1cccc(Cl)c1)c1cccnc1Cl,.,22µM,.,.
COCCOC(=O)c1c(C)oc2ccc(OCc3ccccc3)cc12,.,11µM,.,.
CCCN1CCC(NC(=S)Nc2ccc(C(=O)OCC)cc2)CC1,.,.,.,.
Fc1ccc(N2N=C(c3cccs3)CC2c2ccccc2)cc1 (stereo unspecified),?,.,22µM,.
Cn1c(Sc2nc3ccccc3n2C)nc2ccccc21,.,.,20µM,.
Fc1ccc2nc(Nc3nc4cc5c(cc4s3)OCCO5)sc2c1,.,13µM,.,.
COc1cc2oc(-c3ccc(O)cc3)cc(=O)c2c(O)c1OC,10µM,.,.,.
CCOC(=O)c1ccc(-n2c(C)nc3c(cnn3-c3ccc(Cl)cc3)c2=O)cc1,.,.,.,.
COc1cccc(OC)c1OC(=O)C1CC(=O)N(c2ccc3c(c2)OCCO3)C1 (stereo unspecified),/,/,.,.
CCc1nnc(NC(=O)c2cccc(S(=O)(=O)N(C)c3ccccc3)c2)s1,.,.,/,.
CC(C)(C)NC(=O)C(c1cccs1)N(CC1CCCO1)C(=O)Cn1nnc(-c2cccs2)n1 (stereo unspecified),.,7.1µM,.,.
CC[C@@H](C)[C@H]1O[C@]2(CC[C@H]1C)C[C@@H]1C[C@@H](CC=C(C)[C@@H](O[C@H]3C[C@H](OC)[C@@H](O[C@H]4C[C@H](OC)[C@@H](O)[C@H](C)O4)[C@H](C)O3)[C@@H](C)C=CC=C3CO[C@@H]4[C@H](O)C(C)=C[C@@H](C(=O)O1)[C@]34O)O2,/,2.3µM,/,.
O=C(COc1ccc2ccccc2c1)Nc1cccc(C(=O)Nc2ccccc2C(=O)O)c1,.,.,.,.
COCCOC(=O)C1=C(C)NC(C)=C(C(=O)OC(C)C)C1c1cccc([N+](=O)[O-])c1 (stereo unspecified),.,20.6µM!,.,.
Cc1ccc(C(=O)Nc2sc3c(c2C(=O)O)CCCC3)o1,.,.,.,.
COc1ccc(NC(=S)NCc2ccc(F)cc2)cc1,.,.,22µM,.
CCOc1ccc(NC(=O)CNC(=O)c2cn(-c3ccccc3OC)c(=O)c3ccccc23)cc1,13µM,.,.,.
CC(C)(C)C(=O)Nc1cc(S(=O)(=O)Nc2ccc(Cl)cc2)ccc1Cl,.,18µM,.,.
CCc1cc(C(=O)Nc2ccc(C)cc2Br)cs1,?,.,.,.
O=C1NC(=O)/C(=C/c2cc3c(cc2Br)OCO3)S1,.,.,.,.
OCCCNc1nc(-c2ccccc2)c2cc(Br)ccc2n1,.,.,39.8µM,.
SMILES,N370S GC mod,Mito fusion act,AT treatment,Eya2 inh
CCN(CC)c1ccc2cc(-c3nnc(-c4ccccc4)o3)c(=O)oc2c1,.,.,.,.
CSc1ccc(/C=N/N(C)S(=O)(=O)c2ccc(C)cc2)cc1,.,.,.,.
Oc1ccccc1Nc1nc(NCc2ccco2)c2ccccc2n1,?,.,.,.
COc1ccc(N(C(=O)Cn2nnc(-c3ccc(F)cc3)n2)C(C)C(=O)NC2CCCC2)cc1 (stereo unspecified),.,.,.,.
CCOc1ccc(C(c2c(NC(=O)c3ccccc3)sc(C)c2C)N2CCN(C)CC2)cc1 (stereo unspecified),16µM,.,.,.
COc1cc(NC(C)=O)c2ncccc2c1[N+](=O)[O-],.,.,.,.
O=C(O)CSc1nc(-c2ccc(Cl)cc2)nc2c1oc1ccccc12,.,8.9µM,.,.
CCC1CCCCN1S(=O)(=O)c1ccc(NC(=O)c2cccs2)cc1 (stereo unspecified),.,16µM,.,.
Cc1cc(Br)ccc1NC(=O)c1ccccc1-c1ccccc1,.,14µM,.,.
COc1cc2oc(-c3ccc(O)cc3)cc(=O)c2c(OC)c1O,?,.,.,.
CC(C)(CO)NC(=O)c1ccc2c(c1)C(=O)c1ccccc1-2,.,.,0.71µM,.
CCC1CCCCN1CC(C)(C)NS(=O)(=O)c1ccccc1 (stereo unspecified),.,.,35.5µM,.
Cc1ccc(-c2nc(CS(=O)(=O)CC(=O)NCCN3CCOCC3)c(C)o2)cc1,.,.,.,.
COc1ccccc1N1CCN(C(=O)c2cc3cc(Cl)ccc3[nH]2)CC1,.,.,.,.
CCOc1ccc(NC(=S)N(CCCN2CCOCC2)Cc2cn(C)c3ccccc23)cc1,.,.,.,.
O=C(O)c1cccc(-n2cc(-c3cccc(C(F)(F)F)c3)cn2)c1,.,16µM,.,.
CCCNc1c(NS(=O)(=O)c2ccc(Br)cc2)c(=O)oc2ccccc12,.,8.9µM,.,.
O=C(C1=C[C@@H](c2ccc(C(F)(F)F)cc2)C[C@@H](OCc2ccc(CO)cc2)O1)N1CCN(Cc2ccccc2)CC1,13µM,.,.,.
CC1CN(S(=O)(=O)c2ccc(NC(=O)CCCN3C(=O)c4ccccc4C3=O)cc2)CC(C)O1 (stereo unspecified),.,.,.,.
COc1ccc(OCCSc2ncnc3nc[nH]c23)cc1,.,.,.,.
COC(=O)C1=C(C)NC(C)=C(C(=O)OC(C)(C)CN(C)CCC(c2ccccc2)c2ccccc2)C1c1cccc([N+](=O)[O-])c1 (stereo unspecified),/,0.651µM,/,.
O=C(C1CCCN(Cc2ccccc2F)C1)N1CCc2ccccc2C1 (stereo unspecified),.,.,40µM,?
CC(C)(C)OC(=O)N1CCN(C(=O)Cn2cc(CCO)nn2)CC1,.,.,.,.
O=C(c1cn(-c2ccccc2)nc1-c1ccncc1)N1CCCCC1,.,.,.,.
CCN(CC(=O)Nc1ccc2c(c1)OCCO2)Cc1nc2cc(Cl)ccc2c(=O)[nH]1,/,.,.,.
SMILES,N370S GC mod,Mito fusion act,AT treatment,Eya2 inh
Cc1nc2cc(-c3ccc(Cl)cc3)nn2c(C)c1CCC(=O)NC(C)c1ccc2c(c1)OCCO2 (stereo unspecified),.,18µM,.,.
CCOC(=O)C1=C(C)N(c2ccc(OC)cc2)C(=O)/C1=C\c1ccc(O)c(OCC)c1,.,.,13µM,.
CC(=O)c1ccc(N2CCN(C(=S)Nc3cccc(F)c3)CC2)cc1,.,.,.,.
CC1(C)CC(=O)C(=Cc2cn(-c3ccccc3)nc2-c2ccc(Cl)cc2)C(=O)C1,.,.,.,.
FC(F)Oc1ccc(-n2cc(-c3ccccc3)[n+]3c2CCCCC3)cc1,.,.,14µM,.
Cc1ccc(-c2cc(C(F)(F)F)c(C#N)c(SCC(=O)O)n2)cc1,.,.,.,.
O=C(Nc1cccc(Br)c1)c1ccccc1-c1ccccc1,.,16µM,.,.
CN(C)C(=O)c1cc(F)ccc1Sc1cc(Cl)ccc1Cl,.,.,.,.
O=C1NC(=O)/C(=C/c2ccc3c(c2)OC(F)(F)O3)S1,/,3.7µM,/,.
CC1CCN(CC2C(=O)O[C@@H]3C[C@@]4(C)CCC[C@H](C)C4=C[C@H]23)CC(C)(C)C1 (stereo partly specified),.,.,.,.
Cc1c(C(=O)c2ccc(Cl)cc2Cl)cnc2cc3c(cc12)OCO3,.,13µM,/,.
COc1ccccc1OC(=O)Nc1ccc(Cl)cc1,.,.,0.71µM,.
COc1ccc(-c2cc(C(F)(F)F)c(C#N)c(SCC(=O)O)n2)cc1OC,.,.,8.9µM,.
O=C(Nc1ccccc1)Nc1nnc(Cc2ccc([N+](=O)[O-])cc2)s1,.,.,.,.
O=C(O)[C@H]1CCCN1,.,/,/,/
